Records with an inconclusive call do not appear. Entries that show only a call come without a potency. The source made the active and inactive calls. Calls follow the shape of the dose curve; as a rule, active = well fitted inhibition curve with a large enough effect; inconclusive = small, poorly fitted or top-dose-only effect; inactive = flat fitted curve, though single readings scatter.
Potency is read from the fitted curve at half-maximal effect.

A short description of this assay: P-glycoprotein substrates identified in KB-8-5-11 adenocarcinoma cell line, qHTS therapeutic library screen (AID 1346987). Also: nearly all actives have a fitted effect of over 65% in size. The following applies: KB-8-5-11 (P-gp overexpressing) viability, CellTiter-Glo, 72 h; series mostly up to 44.5 µM. The procedure, abridged: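 KB-8-5-11: colchicine-selected sub-line of KB-3-1 over-expressing P-gp; assay medium lacked colchicine. 72 h drug exposure at 37 degree C, CellTiter-Glo.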
Turning to `CC(=O)OC1C(O)CC2(C)C(CCC(C)C23Cc2c(O)cc(CO)c(C=O)c2O3)C1(C)C` (stereo not drawn), the Potency result was “inactive”.
Still for that read-out and setting: next, `Cc1cccc(C)c1-n1c(=O)c2cnc(Nc3ccc(N4CCN(C)CC4)cc3)nc2n2c3ccccc3nc12`: 0.92 µM (active); `CC(C)N(CCCCOCC(=O)NS(C)(=O)=O)c1cnc(-c2ccccc2)c(-c2ccccc2)n1`: “inactive”.
For the molecule `CC(=O)NC[C@H]1CN(c2ccc(N3CCN(C(=O)CO)CC3)c(F)c2)C(=O)O1`, the Potency entry was “inactive”.
Take `COCC1OC(OC(C)(C)C2CCC3(C)C=C(C4CCC5C4(C)CC(O)C4OC(C(C)(C)OC6OC(CO)C(O)C(O)C6NC(C)=O)CCC45C)CCC3O2)C(NC(C)=O)C(O)C1O` (stereo not drawn): the outcome is “inactive [at 9.29 µM]”.
With `C/C=C/C=C/[C@@H]1O[C@](O)([C@H](CC)C(=O)NC/C=C/C=C(\C)[C@@H](OC)[C@@H](C)C2OC(/C=C/C=C/C=C(\C)C(=O)c3c(O)cc[nH]c3=O)[C@H](O)[C@@H]2O)[C@H](O)[C@H](O)C1(C)C` (stereo partly drawn), the Potency entry is “inactive”.
Same read-out and setting: next, `NCCCNc1ccc(Nc2nccc(Nc3cc(C4CC4)[nH]n3)n2)cc1`: 1.3 µM (active); `CC(C)CCC(=O)CC1c2ccccc2C(=O)N1c1ccc2ccc(Cl)nc2n1` (stereo not drawn): “inactive”.
On the same count and under the same terms, next, `CCC(COC)n1nnc2c(Nc3ccc(OC)cc3C)nc(C)cc21` (stereo not drawn): “inactive”; `CN(C)C/C=C/C(=O)Nc1cccc(C(=O)Nc2cccc(Nc3ncc(Cl)c(-c4c[nH]c5ccccc45)n3)c2)c1`: 13 µM (active).
Still for that read-out and setting: under `CC(c1ncncc1F)C(O)(Cn1cncn1)c1ccc(F)cc1F` (stereo not drawn) stands “inactive”; under `CC1CCC2(OC1)OC1CC3C4CC=C5CC(O)CC(O[C@@H]6OC[C@@H](O)[C@H](O)[C@H]6O)C5(C)C4CCC3(C)C1(O)C2C` (stereo partly drawn), “inactive”; under `CN(CCc1ccc(Nc2ncc(-c3cccnc3)s2)cc1)Cc1ccccc1`, “inactive”.
With `C=C[C@H]1[C@H](O[C@@H]2O[C@H](CO)[C@@H](O)[C@H](O)[C@H]2O)OC=C(C(=O)OC)[C@H]1C[C@@H]1c2cc(O)c(O)cc2CCN1C(C)=O`, the Potency entry was “inactive”.
On the same count and under the same terms, next, `C=C1CCC2C(C)(C(=O)OC)CCCC2(C)C1CCC(C)CC(=O)O` (stereo not drawn): “inactive”; `CNC(=O)c1ccccc1Nc1nc(Nc2ccc(N3CCNCC3)cc2)ncc1Cl`: 0.461 µM (active); `COc1cc2ncnc(N3CCC(Oc4cnc5ccccc5n4)C3)c2cc1OC` (stereo not drawn): 0.461 µM (active).
The same measure, in the same setting: under `C[S+](CC[C@H](N)C(=O)[O-])C[C@H]1O[C@@H](n2cnc3c(N)ncnc32)[C@H](O)[C@@H]1O` (stereo partly drawn) stands “inactive”; under `COc1ccc(-c2cnc3ccc(NCc4ccc(S(N)(=O)=O)cc4)nn23)cc1OC`, “inactive”.
The same measure, in the same setting: under `CN1c2ccccc2C(=O)N2CCC3c4ccccc4NC3C21` (stereo not drawn) stands 2.02 µM (active); under `COc1ccc(C2COc3cc(O)ccc3C2)c(O)c1` (stereo not drawn), “inactive”.
`COc1cccc(C(=O)N2CCN(C(=O)COc3cccc(C)c3)CC2)c1OC`: the Potency is 23.1 µM (active).
Same read-out and setting: next, `COc1cccc2cc3c(c(O[C@@H]4O[C@H](CO[C@@H]5O[C@H](CO)[C@@H](O)[C@H](O)[C@H]5O)[C@@H](O)[C@H](O)[C@H]4O)c12)C(C)OC3=O` (stereo partly drawn): “inactive”; `C/C=C/c1ccc2oc(-c3ccc(O)c(OC)c3)c(C)c2c1`: “inactive”; `CC1CCC2(CO)C(C(=O)O)=CCCC2C1(C)CCc1ccoc1` (stereo not drawn): “inactive”.
On the same count and under the same terms, under `CC(=O)NC1=NN(C(C)=O)C(C)(c2ccccc2)S1` (stereo not drawn) stands 5.8 µM (active).
Still for that read-out and setting: next, `CCOc1ccc(S(=O)(=O)n2c(C)nc3ccccc32)cc1`: “inactive”; `COC(=O)c1ccnc(-c2cc(C(=O)NCCc3ccccc3)ccn2)c1`: “inactive”.

The values above are taken from PubChem BioAssay (NCATS).
